High-throughput results from PubChem.
In the library only some 3.2% were active in any assay of this set; here they are far more common.
15-hLO-2 inh: inhibitors of human 15-lipoxygenase 2 (ALOX15B). Potency, µM (top dose mostly 57.1 µM), inactives show at the highest dose activity change, negative = inhibition, most hits filed as inhibitors. AID 881. 0.56% of 110,000 active. purified 15hLO-2, xylenol orange hydroperoxide absorbance; further: potency means the concentration at half of the fitted maximal effect; nearly all actives have a fitted effect of over 60% in size
Target sequence (O15296 whole entry, looked up): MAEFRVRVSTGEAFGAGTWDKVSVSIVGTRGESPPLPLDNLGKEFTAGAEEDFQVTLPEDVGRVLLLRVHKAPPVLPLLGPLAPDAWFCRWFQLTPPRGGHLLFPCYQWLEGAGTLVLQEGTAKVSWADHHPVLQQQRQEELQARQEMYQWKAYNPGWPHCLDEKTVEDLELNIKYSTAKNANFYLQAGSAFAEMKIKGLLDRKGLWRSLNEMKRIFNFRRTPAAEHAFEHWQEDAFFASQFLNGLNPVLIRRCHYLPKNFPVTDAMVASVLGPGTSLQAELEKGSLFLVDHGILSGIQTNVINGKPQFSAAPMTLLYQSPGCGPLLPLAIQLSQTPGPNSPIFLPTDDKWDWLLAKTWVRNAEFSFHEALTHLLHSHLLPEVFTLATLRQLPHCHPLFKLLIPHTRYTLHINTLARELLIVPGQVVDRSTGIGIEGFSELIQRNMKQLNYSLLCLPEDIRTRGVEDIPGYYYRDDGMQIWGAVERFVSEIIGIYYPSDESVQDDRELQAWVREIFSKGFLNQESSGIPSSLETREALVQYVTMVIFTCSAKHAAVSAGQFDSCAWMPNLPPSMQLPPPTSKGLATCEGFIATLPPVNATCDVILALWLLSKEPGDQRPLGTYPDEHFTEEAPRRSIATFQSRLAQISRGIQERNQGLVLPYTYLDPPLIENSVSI
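Read-out: hydroperoxide product oxidises ferrous iron, measured as xylenol orange complex via the 573-to-405 nm absorbance ratio after 30 min. Reaction: 50 nM enzyme, 15 min compound preincubation, 45 uM arachidonic acid, 90 min RT, Hepes pH 7.5 with Triton X-100.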
PNC assembly inh: inhibitors of perinucleolar compartment assembly. PC3M PTB-GFP, PNC prevalence imaging, 16 h; active compounds read low. activity change (PNC), negative = inhibition, % at 10 µM. 3.1% of 140,000 active;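 active means readout at or below -70, meaning at least 70% loss of cells showing the perinucleolar compartment, a nuclear body marking cancer cells; inconclusive means readout between -30 and a set limit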;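 further: plate controls were DMSO wells for no effect and camptothecin positive control wells for full effect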
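PC3M cells stably expressing PTB-GFP, 750–1000 cells/well, treated 16 h at 37 °C with compound (23 nl of library stock), in duplicate. After paraformaldehyde fixation and Hoechst stain, imaged at 20x; PNC prevalence scored by image analysis.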
12-hLO inh: 12-hLO (ALOX12) enzyme inhibition; P18054; purified 12-hLO, xylenol orange hydroperoxide absorbance; Potency, µM (doses to about 57.1 µM), inactives show at the top dose activity change, negative = inhibition, actives largely listed as inhibitors; 0.12% of 150,000 active; AID 1452; further: potency means the concentration at half of the fitted maximal effect; nearly all actives have a fitted effect of over 55% in size
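Lipoxygenase turnover measured by absorbance at 573 and 405 nm after Fe-XO development. Human 12hLO 150 nM, arachidonate 40 uM, pH 7.0 Hepes buffer with detergent; 15 min compound preincubation, 30 min reaction.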
Starred values were filed as active, the others as inactive; u = inconclusive; x = not tested or not shown; [ ] = another dose, or the depositor's remark. Unless noted, the call rests on the fitted dose curve; in most records, active means well fitted curve in the direction sought with a large enough effect; inconclusive means small, poorly fitted or top-dose-only effect, or another doubt; inactive means no such curve, though single readings can be large; an effect the other way counts as inactive or inconclusive. Unless noted, on the % scale 0 is the no-effect control and ±100 the full control effect.

SMILES	15-hLO-2 inh	PNC assembly inh	12-hLO inh
c1ccc(CNc2oc(-c3ccccc3)nc2-c2cccc3ccccc23)cc1	x	x	3%
COc1cc(NC(=O)c2ccccc2)c(OC)cc1NC(=O)CN1CCOCC1	3%	-29	-4%
O=C(CCl)Nc1ccc(N=Nc2ccccc2)cc1	x	-122*	-3%
O=C(NC1CCCC1)C(c1cccnc1)N(C(=O)c1csnn1)C1CCCC1 (stereo unspecified)	x	6	9%
NC(=O)CSc1nnc2n(-c3ccccc3)c(=O)c3c4c(sc3n12)CCCCC4	5%	-81*	-5%
N#Cc1c(NC(=O)CSc2nc(-c3ccco3)cc(C(F)(F)F)n2)sc2c1CCCC2	-2%	-84*	1%
CCOc1ccc(-n2nc(C(=O)NCCOC)c3ccccc3c2=O)cc1	-4%	4	1%
Cc1nnc(SCC(C)C)[nH]c1=O	-8%	7	6%
COc1ccc2c(c1)CN([C@H](C)[C@@H]1CC[C@@H]3[C@H]4CC[C@H]5C[C@@H](O)CC[C@@]5(C)[C@H]4CC[C@]31C)CO2	-14%[11.4 µM]	x	1%[11.4 µM]
CNc1nnc(-c2ccc(N(C)C)cc2)s1	x	-95*	-2%
CNC1C(O)C(O[C@H]2C(O)[C@@H](OC3OC(CN)=CCC3N)[C@H](N)C[C@@H]2N)OC[C@]1(C)O (stereo partly specified)	1%	x	-1%
CC1(C)CC(=O)N(c2ccccc2)C1(C)O (stereo unspecified)	-3%	-86*	2%
CN(C)C(=O)c1ccc(-c2cncnc2Nc2ccc(F)cc2)cc1	-2%	x	x
N#CC1=C(SCC(=O)c2ccccc2)NC2=C(C(=O)CCC2)C1c1ccco1 (stereo unspecified)	-30%	-89*	u
COc1ccc(CN(C(=O)CO/N=C/c2ccccc2)c2ccccc2C(=O)O)cc1	x	15	5%
CC(=O)Nc1c(Br)cc(N2C(=O)CCC2=O)cc1Br	x	21	-3%
Cc1cccc(C)c1NC(=O)NC1CC2CCC(C1)N2Cc1cccs1 (stereo unspecified)	7%[11.4 µM]	-83*	-3%
CN1CCN(C(=O)c2sc(=S)n(-c3ccccc3)c2N)CC1	-5%	-97*	0%
COC(=O)c1c(NC(=O)c2ccco2)sc(C(=O)N(C)C)c1C	x	-100*	11%
CCOc1ccc(-n2c(Cc3cc(=O)[nH]c(=O)[nH]3)nnc2SCC(N)=O)cc1	6%	-84*	9%
Cc1ccc(C)c(N=C2CCCN2Cc2ccccc2)c1C#N	x	-119*	-4%
COc1ccccc1-c1ccc2ncnc(N3CCNCC3)c2c1	1%	x	x
COCCNC(=O)C1(CC(C)C)C=CCN1C(C)=O (stereo unspecified)	-5%	x	-1%
CCOC(=O)C1=C(C)NC(=O)NC1C1CC=CCC1 (stereo unspecified)	-2%	8	-6%
S=C(NCCCN1CCOCC1)Nc1ccc(Cl)c(Cl)c1	x	22	-5%
SMILES	15-hLO-2 inh	PNC assembly inh	12-hLO inh
CS(=O)(=O)c1ccc(N)cc1	1%	-88*	3%
COC(=O)c1ccc(C(NC(=O)OCc2ccccc2)/C(=C/[C@@H](C)C(=O)NCCc2c[nH]c3ccccc23)c2cccnc2)cc1 (stereo partly specified)	33%	x	-2%
Cn1cccc1C(=O)N1CCC2(CCCN(C(=O)Nc3ccccc3)C2)CC1	5%	x	2%
CCCS(=O)(=O)c1c(S(=O)(=O)CCC)c2c(C)cccn2c1C(=O)OC	-14%	-8	7%
c1ccc2[nH]c(SCc3cscn3)nc2c1	5%	-103*	-3%
CC(C)CN1CCCC2(CCN(C(=O)c3cc(C(F)(F)F)cc(C(F)(F)F)c3)CC2)C1	14%	x	-3%
COCCN(C(=O)Cn1nnc2ccccc21)C(C(=O)NC1CCCCC1)c1ccc(OC)cc1OC (stereo unspecified)	x	-19	5%
COC(=O)N1CCC[C@@]2(CCN(C(=O)Nc3cccc(F)c3)C2)C1	7%	x	3%
COc1cc(N=c2ssnc2Cl)c(OC)cc1Cl	25µM*	10	20µM*
CCC(C)(C(=O)NC1CCCCC1)N(C(=O)c1ccccn1)c1ccccc1 (stereo unspecified)	1%	30	-5%
CCOc1ccc(C(=O)NC2CCN(C(=O)N3CCCC3)CC2)cc1	x	56	4%
CN(C)CCSc1nnc2[nH]c3ccccc3c2n1	x	55	0%
CC1CCCC(C)N1C(=O)COC(=O)C(Cc1ccccc1)NC(=O)c1cccs1 (stereo unspecified)	x	47	2%
CN(C)c1ncc2nc(-c3ccc(F)cc3)c(=O)n(CCc3ccccc3)c2n1	-5%	x	x
O=C(Nc1ccc(F)cc1F)c1ccccc1-c1ccccc1	x	-10	-1%
O=C(OC(C(=O)NC1CCCCC1)c1ccccc1)c1ccco1 (stereo unspecified)	x	u	16%
CC1CCCCN1Cc1c(O)ccc2c(=O)c(-c3nc4ccccc4s3)c(N)oc12 (stereo unspecified)	x	u	-6%
O=C(c1ccc(C(F)(F)F)cc1)N1CCC(=O)N(C(COCc2ccc(C(F)(F)F)cc2)Cc2ccccc2)CC1 (stereo unspecified)	x	26	-7%
CCOC(=O)Nc1ccc2c(c1)Nc1ccccc1S2	13µM*	41	-10%
O=C(Nc1ccc(CN2CCCCC2)cc1)c1ccc2c(c1)OCO2	6%	46	-3%
CCOC(=O)C1=C(N)Oc2c(oc(CO)cc2=O)C1c1ccc(F)cc1 (stereo unspecified)	x	-100*	-3%
CN(C)NC(=S)Nc1ccc2nc(-c3ccccn3)c(-c3ccccn3)nc2c1	-10%	4	-3%
O=C(/C=C1\NCC2c3ccccc3CCN2C1=O)c1ccccc1 (stereo unspecified)	-3%	15	0%
Cc1nnc(SCC(=O)NNC(=O)c2ccccc2)n1-c1ccccc1	x	-84*	2%
Cc1cc(C)c(/C=N/n2c(C)cc(C)c(C#N)c2=O)c(C)c1	x	37	8%
SMILES	15-hLO-2 inh	PNC assembly inh	12-hLO inh
O=C1NC(=O)[C@@]2(CCOc3ccc(F)cc32)N1	23%[0.0915 µM]	x	0%[0.00818 µM]
Cc1ccc(NCCC(=O)c2cccc([N+](=O)[O-])c2)c(C)c1	-28%	-84*	0%
CCCCOc1ccc(CSCCNC(=S)Nc2ccccc2)cc1	x	-30	-27%
Cc1ccc(CC2SC(=O)NC2=O)cc1Cl (stereo unspecified)	x	-100*	24%
Cc1sc(NC(=O)CN(Cc2ccccc2)C(=O)C(C)C)c(C(N)=O)c1C	x	u	2%
Cc1ccccc1OCCC(=O)NCCc1ccc(S(N)(=O)=O)cc1	x	-3	2%
C=CCOc1c(Cl)cc(CNc2ccc(C)c(Cl)c2)cc1OC	1%	-92*	-12%
CC1(C)Cc2c(C#N)c(SCC(=O)c3ccccc3)nc(N3CCOCC3)c2CO1	-17%	u	-3%
CCCc1cc(C(=O)N/N=C/c2ccc(CC)s2)c2ccccc2n1	x	59	5%
O=S(=O)(c1ccc(Cl)cc1)N1c2ccccc2Oc2nc3ccccc3nc21	x	-24	-3%
COc1cccc(-c2cc(=O)c3cc(NC(=O)c4ccc(N(C)C)cc4)ccc3[nH]2)c1	6%[0.0915 µM]	u	-2%[0.00818 µM]
O=C(COC(=O)Cn1cnc2ccccc2c1=O)Nc1cc(Cl)ccc1[N+](=O)[O-]	x	1	1%
CC1=C(C(=O)OCc2ccccc2)C(c2ccc(Cl)cc2)NC(=O)N1CCCCCC(=O)O (stereo unspecified)	-17%	52	-4%
O=C(NCCc1c[nH]c2ccccc12)[C@@H]1C[C@H]1[C@@H](NP(=O)(c1ccccc1)c1ccccc1)c1ccccc1	0%	-23	-10%
Fc1ccc2c(c1)C(c1ccncc1)=NNC(c1cccnc1)=N2	12%	39	-5%
